The assay is described as follows: NCI Yeast Anticancer Drug Screen. Data for the CLN2oe strain (AID 163).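 Note: 0% = growth of vehicle-only control cultures.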 Particulars: S. cerevisiae CLN2oe strain, hits give high values. How it is done: Growth inhibition of yeast strains with defined genetic alterations is measured as a screen for potential anti-cancer activity. Selected strains with alterations in DNA damage repair or cell cycle control were exposed to compounds and growth inhibition was measured relative to vehicle treated controls. The strain used in this assay is CLN2oe

Compounds without any hit were thinned out: in the full panel of roughly 79,000, 15% have a hit. Values without a mark were called inactive. The source made the active and inactive calls. Cut-off read from the data, not from the text of the source: active = growth inhibition above about 70%; inactive = the rest.

In the case of `CCCC/C=C/C(CC)(C(=O)OCC)C(=O)OCC`, the growth inhibition was -4% (at 1.2 µM); 0% (at 3.7 µM); -6% (at 11.0 µM); -7% (at 33.0 µM); -3% (at 100.0 µM).
The matching figures for `O=c1c2ccccc2ncn1COCc1ccccc1`: -26%, -15%, -12%, -20% and -9%.
Turning to `CCOc1ccc2c(c1)c(CC(=O)O)cn2C`, the growth inhibition (at 1.2 µM) is -3%; the growth inhibition (at 3.7 µM) was -1%; the growth inhibition (at 11.0 µM) is 6%; the growth inhibition (at 33.0 µM) is 24%; the growth inhibition (at 100.0 µM) was 40%.
For `COC(=O)CSSCc1ccc([N+](=O)[O-])cc1`, the growth inhibition is, setting by setting: (at 1.2 µM) -1%; (at 3.7 µM) -6%; (at 11.0 µM) 7%; (at 33.0 µM) 43%; (at 100.0 µM) 95% (active).
Turning to `CC(C)(CN1CCCCC1)C(=O)CC(SCCS(=O)(=O)O)c1ccc(Br)cc1` (stereo not given), the growth inhibition was 2% (at 1.2 µM); 4% (at 3.7 µM); 13% (at 11.0 µM); 25% (at 33.0 µM); 33% (at 100.0 µM).
For the molecule `O=S(=O)(CCCl)c1ccccc1Cl`, the growth inhibition by setting is: (at 1.2 µM) -5%; (at 3.7 µM) -2%; (at 11.0 µM) 3%; (at 33.0 µM) 68%; (at 100.0 µM) 97% (active).
For the molecule `CC(Br)C(=O)c1ccc2cc(Br)c3ccccc3c2c1` (stereo not given), the growth inhibition was -4% (at 1.2 µM); -2% (at 3.7 µM); -7% (at 11.0 µM); -4% (at 33.0 µM); -1% (at 100.0 µM).
On to `OC(COc1cccc2ccccc12)CN1CCOCC1` (stereo not given), for which the growth inhibition is 21% (at 1.2 µM); 48% (at 3.7 µM); 61% (at 11.0 µM); 69% (at 33.0 µM); 72% (active) (at 100.0 µM).

The values above are taken from PubChem BioAssay (NCI).
